The text below walks through data of PubChem BioAssay (NCI).

The structures appear in SMILES notation. This is part of a sample that, as a whole, favours compounds with a hit. Of some 83,000 tested, about 20% had one in any assay.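 Single-dose data. Exposure time 48 hours. Values below 10 considered active.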 Activity calls are given as the source filed them.

This assay relates to NCI-H522 lung. As to the kind of experiment: NCI-60 one-dose screen, 48 h (100 = growth as untreated, 0 = no growth, -100 = all killed). The conditions noted are these: 10 µM. The protocol:
Growth inhibition of the NCI-H522 human Non-Small Cell Lung tumor cell line is measured as a screen for anti-cancer activity. Cells are grown in 96 well plates and exposed to the test compound for 48 hours. Compounds are tested at a single concentration, which is 10^-5 M for most compounds. The reported endpoint is percent growth (GI% or GIPRCNT), where numbers from 0 - 100% represent growth inhibition, and numbers from -100% - 0 represent cell death. For example, a value of 40 represents 60% growth inhibition. A value of 0 means no net growth occurred over the course of the experiment. A value of -40 indicates 40% of cells at the beginning of the experiment died by the end of the experiment. A value of -100 means all cells are dead at the end of the experiment.
NCI-60 Human Tumor Cell Lines Screen was performed using the standard one-dose NCI protocol, which is described in more detail at https://dtp.cancer.gov/discovery_development/nci-60/default.htm.
Compounds with GIPRCNT values below 10 were considered active. Activity score was based on GIPRCNT using the following formula: […]
Score is 0 for GIPRCNT values of 100 or above, 50 for GIPRCNT values of 0, and 100 for GIPRCNT values of -100.
Turning to `O=S(=O)(OCCO)c1ccccc1`, the growth is 95.5% (inactive). With `CN1CCC(OC2c3ccccc3CCc3ccccc32)CC1` the figure was 96.7% (inactive).

In the case of `O=c1[nH]c(=S)c2c(n1CCCO)CCC2`, the growth was 88.4% (inactive). Consider `Brc1ccc(SCN(CSc2ccc(Br)cc2)Cc2ccccc2)cc1`, for which the growth is 73% (inactive). For the compound `O=[N+]([O-])c1ccc(O)c2ncccc12`, the growth is 51.6% (inactive). With `COc1ccc(S(=O)(=O)c2ccc(C(N)=O)cc2)cc1NC(=O)c1[nH]c(C)c2c1CCCCC2=O` the figure was 42.7% (inactive); with `COc1ccc(/C=N/NC(=O)c2cnn(CC(O)Cc3ccccc3)c2N)cc1OC1CCCC1` (stereo not given), 92.7% (inactive). As to `COc1cc(CNCCCN2C(=O)c3ccc4c5c(ccc(c35)C2=O)C(=O)N(CCCNCc2cc(OC)c(OC)c(OC)c2)C4=O)cc(OC)c1OC`, the growth is -80.7% (active). With `O=C(Nc1ccc(Cl)c(Cl)c1)OCn1ncc2ccc([N+](=O)[O-])cc21` the figure was 49.4% (inactive); with `O=C(N/N=C(\CS(=O)(=O)c1ccccc1)c1cc2ccccc2oc1=O)c1ccccc1`, 100% (inactive). With `O=c1ccc2ccccc2o1` the figure was 94.3% (inactive); with `N#Cc1c(-c2cccc(F)c2)cc(-c2ccc(Br)s2)[nH]c1=O`, 35.7% (inactive); with `CCC(C)[C@H]1O[C@]2(CC[C@@H]1C)C[C@@H]1C[C@@H](C/C=C(\C)[C@@H](OC3C[C@H](OC)C(O[C@H]4C[C@H](OC)[C@@H](O)[C@H](C)O4)[C@H](C)O3)[C@@H](C)/C=C/C=C3\CO[C@@H]4[C@H](O)C(C)=C[C@@H](C(=O)O1)[C@]34O)O2` (stereo not given in full), 17.2% (inactive). With `CCCCC(O)Cn1ncc(C(=O)OCC)c1NC(=O)NCc1ccccc1C(F)(F)F` (stereo not given) the figure was 88.3% (inactive); with `CSC1=CC(=O)c2ccccc2C1=O`, 18.5% (inactive). For `CCN(C(=O)c1ccc2c3c(cccc13)C=C2)c1ccccc1`, the growth was 79.1% (inactive).

With `COC(=O)c1ccc(C(=O)Nc2ccccc2N)cc1`, the growth was 75.1% (inactive).

In the case of `O=C(Nc1ccccc1)Oc1cccc2cccnc12`, the growth was -4.77% (active). With `CSc1nnc(-c2sc3nnc(-c4ccccc4)c(-c4ccccc4)c3c2O)o1` the figure was 96.6% (inactive); with `O=c1onc(-c2ccccc2)c2ccccc12`, 101% (inactive). With `Cc1cc(NS(=O)(=O)c2ccc(NC(=O)COc3ccc(-c4cc5ccccc5[nH]4)cc3)cc2)no1` the figure was 20.8% (inactive); with `Cc1ccc2c(N/N=C\c3ccco3)cc(C)nc2n1`, 88.6% (inactive). As for `NC(=O)c1nc2c([nH]c1=O)CCCC2`, the growth was 91.6% (inactive). With `N#Cc1c(O)c2c(c(O)c1C#N)C(=O)c1ccccc1C2=O` the figure was -5.65% (active); with `COC(=O)c1c2c(c(C)[n+]([O-])c1C)C(=O)C=C(NCc1ccc(F)c(Cl)c1)C2=O`, -39.4% (active); with `Cc1nc2cc(Nc3nc(Nc4ccc(F)cc4)nc(-c4cccs4)n3)ccc2n1Cc1ccccc1`, 53.5% (inactive).

As to `C(=C\c1ccccc1)/CN1CCN(C(c2ccccc2)c2ccccc2)CC1`, the growth is 93.5% (inactive).

`COc1cc(/C=C/C(=O)C(=Cc2ccc(F)c(F)c2)C(=O)/C=C/c2ccc(O)c(OC)c2)ccc1O`: the growth is -48.3% (active). For the compound `O=C(Nc1ccccc1O)c1ccc(NS(=O)(=O)c2cccc3cccnc23)cc1`, the growth is 37.7% (inactive). With `CCCC1=NNC(=O)C1` the figure was 94% (inactive). As for `COc1cc(-c2nc(Nc3nc4ccccc4[nH]3)nc(N)c2C#N)cc(OC)c1OC`, the growth was 20.1% (inactive). Turning to `Cc1nc2nc(C(F)(F)F)[nH]c2nc1C`, the growth is 90.1% (inactive).

With `COc1cc(-c2nc3ccccc3o2)cc(CN2CCN(c3ccccc3)CC2)c1O`, the growth was 58.4% (inactive). With `COc1ccc(/C=N\N2CCOCC2)cc1OC1CCCC1` the figure was 95.6% (inactive); with `CCN(CC)CCCNc1ccc(C)c2sc3ccccc3c(=O)c12`, 54.4% (inactive); with `CCC12CCC3c4ccc(O)cc4CCC3C1CC(O)C2O` (stereo not given), 37.4% (inactive).

In the case of `O=C1C(N2CCOCC2)=Cc2cccc3cccc1c23`, the growth was 89.4% (inactive).

As to `CC(=O)N(CC(O)CO)c1c(I)c(C(=O)NCCO)c(I)c(C(=O)NCC(O)CO)c1I` (stereo not given), the growth was 97.8% (inactive). With `COc1cc(/C=N/NC(=O)c2cnn3c2NC(c2ccccc2)C3)cc(OC)c1OC` (stereo not given) the figure was 35.5% (inactive); with `O=C1C(Br)=C(c2ccccc2)C(=O)C(Br)=C1c1ccccc1`, -61% (active).
